In PubChem BioAssay (NCATS) one finds Potency data, which are given here for 36 compounds.

Results filed as inconclusive are left out. A number with no mark means an inactive call. The source made the active and inactive calls. Unless noted, calls follow the shape of the full dose curve.

A short description of assay [1]: qHTS for Inhibitors of the Functional Ribonucleoprotein Complex (vRNP) of Lassa (LASV) Arenavirus: LASV Primary Screen - GLuc reporter signal (AID 1347082; calls by dose curve; tested in HEK293 reporter line; also: series mostly up to about 57 µM; nearly all actives have a fitted effect of over 60% in size). For orientation: Quantitative high-throughput screening tests each substance at several concentrations.
Assay [2] is described as follows: qHTS for Inhibitors of the Functional Ribonucleoprotein Complex (vRNP) of Lassa (LASV) Arenavirus: Viability assay - alamar blue signal for LASV Primary Screen (AID 1347083; calls by dose curve; tested in HEK293 reporter line; also: series mostly up to about 57 µM; nearly all actives have a fitted effect of over 80% in size).
A short description of assay [3]: qHTS for Inhibitors of the Functional Ribonucleoprotein Complex (vRNP) of Lymphocytic Choriomeningitis Arenaviruses (LCMV): Viability assay - alamar blue signal for LCMV Primary Screen (AID 1347085; calls by dose curve; tested in HEK293 reporter line; also: series mostly up to about 57 µM; nearly all actives have a fitted effect of over 80% in size).
The target in assay [4] is Nucleoprotein (Lymphocytic choriomeningitis virus (strain Armstrong)) (UniProt P09992). The assay is described as follows: qHTS for Inhibitors of the Functional Ribonucleoprotein Complex (vRNP) of Lymphocytic Choriomeningitis Arenaviruses (LCMV): LCMV Primary Screen - GLuc reporter signal (AID 1347086). Also: nearly all actives have a fitted effect of over 70% in size. Also: potency is read from the fitted curve at half-maximal effect.
Nucleoprotein (Lymphocytic choriomeningitis virus (strain Armstrong)), sequence (P09992 whole entry, looked up): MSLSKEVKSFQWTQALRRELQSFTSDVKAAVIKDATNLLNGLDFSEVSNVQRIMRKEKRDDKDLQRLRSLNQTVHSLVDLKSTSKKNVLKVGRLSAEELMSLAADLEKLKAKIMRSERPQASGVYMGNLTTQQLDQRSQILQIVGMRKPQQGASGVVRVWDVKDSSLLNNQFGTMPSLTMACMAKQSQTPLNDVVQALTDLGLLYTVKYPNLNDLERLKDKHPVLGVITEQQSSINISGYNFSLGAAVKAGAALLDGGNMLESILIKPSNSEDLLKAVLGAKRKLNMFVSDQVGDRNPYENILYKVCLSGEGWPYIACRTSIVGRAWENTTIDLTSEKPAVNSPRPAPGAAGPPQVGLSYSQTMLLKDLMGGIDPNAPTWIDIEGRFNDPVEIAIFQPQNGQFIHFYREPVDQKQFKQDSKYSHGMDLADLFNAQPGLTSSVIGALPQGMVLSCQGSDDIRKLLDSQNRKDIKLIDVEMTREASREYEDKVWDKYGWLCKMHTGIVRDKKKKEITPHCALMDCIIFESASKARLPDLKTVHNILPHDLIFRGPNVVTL

As for `Cc1c(Cl)cccc1Nc1ccccc1C(=O)O`, the Potency entry in assay [1], in assay [2], in assay [3] and in assay [4] was “inactive” each time.
Take `Cc1[nH]c(=O)c(C#N)cc1-c1ccc2nccn2c1`: the Potency entry in assay [1], in assay [2], in assay [3] and in assay [4] was “inactive” each time.
`CN(Cc1cc(Br)cc(Br)c1N)C1CCCCC1`: the Potency result in assay [1], in assay [2], in assay [3] and in assay [4] was “inactive” throughout.
Turning to `CC(C)(C)C(=O)OCOC(=O)[C@@H]1N2C(=O)[C@@H](NC(=O)[C@H](N)c3ccccc3)[C@H]2SC1(C)C`, the Potency result in assay [1], in assay [2], in assay [3] and in assay [4] was “inactive” each time.
Regarding `C/C=C(/C(=C/C)c1ccc(OC(C)=O)cc1)c1ccc(OC(C)=O)cc1`, the Potency entry in assay [1], in assay [2], in assay [3] and in assay [4] was “inactive” in each case.
Consider `Oc1ccc(Cl)cc1Sc1cc(Cl)ccc1O`, for which the Potency entry in assay [1], in assay [2], in assay [3] and in assay [4] was “inactive” in each case.
Turning to `O=S(=O)(c1cccc2cnccc12)N1CCCNCC1`, the Potency entry in assay [1], in assay [2], in assay [3] and in assay [4] was “inactive” throughout.
For the compound `Cc1c(-c2ccccc2)oc2c(C(=O)OCCN3CCCCC3)cccc2c1=O`, the Potency entry in assay [1], in assay [2], in assay [3] and in assay [4] was “inactive” throughout.
Regarding `CCOC(=O)COc1ccc2c(C)c(CCN(CC)CC)c(=O)oc2c1Cl`, the Potency entry in assay [1], in assay [2], in assay [3] and in assay [4] was “inactive” each time.
On to `CN(C)CCn1nnnc1SCC1=C(C(=O)O)N2C(=O)[C@@H](NC(=O)Cc3csc(N)n3)[C@H]2SC1`, for which the Potency result in assay [1], in assay [2], in assay [3] and in assay [4] was “inactive” in each case.
Take `CCC(=O)O[C@]1(C(=O)SCF)[C@H](C)C[C@H]2[C@@H]3C[C@H](F)C4=CC(=O)C=C[C@]4(C)[C@@]3(F)[C@@H](O)C[C@@]21C`: the Potency result in assay [1], in assay [2] and in assay [3] was “inactive” in each case. Further, the Potency in assay [4] was 17.2 µM (active).
For `O=C(NCCCN1CCOCC1)c1ccc(Cl)cc1`, the Potency result in assay [1], in assay [2], in assay [3] and in assay [4] was “inactive” in each case.
Take `Cc1cc2c(OCC(CNC(C)(C)C)OC(=O)c3ccccc3)cccc2[nH]1` (centres undefined): the Potency result in assay [1], in assay [2], in assay [3] and in assay [4] was “inactive” throughout.
With `C[C@@H]1C[C@H]2[C@@H]3CCC4=CC(=O)C=C[C@]4(C)[C@@]3(F)[C@@H](O)C[C@]2(C)[C@@]1(O)C(=O)COC(=O)c1ccncc1`, the Potency result in assay [1], in assay [2], in assay [3] and in assay [4] was “inactive” each time.
Turning to `CN1Cc2c(N)cccc2C(c2ccccc2)C1` (centres undefined), the Potency result in assay [1], in assay [2], in assay [3] and in assay [4] was “inactive” each time.
Take `CC(=O)O[C@]1(C(C)=O)CC[C@H]2[C@@H]3C=C(Cl)C4=CC(=O)CC[C@]4(C)[C@H]3CC[C@@]21C`: the Potency entry in assay [1], in assay [2], in assay [3] and in assay [4] was “inactive” each time.
As to `O=C(O)Cn1c(C(=O)Nc2nc(-c3ccccc3Cl)cs2)cc2ccccc21`, the Potency result in assay [1], in assay [2], in assay [3] and in assay [4] was “inactive” in each case.
Regarding `CN1[C@@H]2CC[C@H]1CC(OC(=O)c1c[nH]c3ccccc13)C2` (some centres undefined), the Potency result in assay [1], in assay [2], in assay [3] and in assay [4] was “inactive” throughout.
Turning to `Clc1ccc(C(Cn2ccnc2)OCc2ccsc2Cl)c(Cl)c1` (centres undefined), the Potency entry in assay [1], in assay [2], in assay [3] and in assay [4] was “inactive” in each case.
With `CCN(CC)CCOC(=O)C(Cc1cccc2ccccc12)CC1CCCO1` (centres undefined), the Potency result in assay [1], in assay [2], in assay [3] and in assay [4] was “inactive” each time.
For the compound `O=C(O)C1CCC1`, the Potency entry in assay [1], in assay [2], in assay [3] and in assay [4] was “inactive” in each case.
On to `COC(=O)[C@@H](N)Cc1ccc(O)c(O)c1`, for which the Potency result in assay [1], in assay [2], in assay [3] and in assay [4] was “inactive” throughout.
With `c1ccc(CN(CC2=NCCN2)c2ccccc2)cc1`, the Potency entry in assay [1], in assay [2], in assay [3] and in assay [4] was “inactive” each time.
For `Cc1c(N(C)C)c(=O)n(-c2ccccc2)n1C`, the Potency result in assay [1], in assay [2], in assay [3] and in assay [4] was “inactive” in each case.
Regarding `NC(=O)C1(N2CCCCC2)CCN(CCCC(=O)c2ccc(F)cc2)CC1`, the Potency result in assay [1], in assay [2], in assay [3] and in assay [4] was “inactive” throughout.
As for `CO[C@@H]1[C@@H](O[C@@H]2O[C@H](C)[C@@H](O[C@H]3C[C@@](C)(O)[C@@H](O)[C@H](C)O3)[C@H](N(C)C)[C@H]2O)[C@@H](CC=O)C[C@@H](C)[C@@H](O[C@@H]2CC[C@H](N(C)C)[C@@H](C)O2)/C=C/C=C/C[C@@H](C)OC(=O)C[C@H]1OC(C)=O`, the Potency result in assay [1], in assay [2], in assay [3] and in assay [4] was “inactive” each time.
Take `CCOC(=O)NNc1nncc2ccccc12`: the Potency result in assay [1], in assay [2], in assay [3] and in assay [4] was “inactive” throughout.
For the compound `CC1CCc2cc(F)cc3c(=O)c(C(=O)O)cn1c23` (centres undefined), the Potency entry in assay [1], in assay [2], in assay [3] and in assay [4] was “inactive” each time.
`O=C(O)COC(=O)Cc1ccccc1Nc1c(Cl)cccc1Cl`: the Potency entry in assay [1], in assay [2], in assay [3] and in assay [4] was “inactive” in each case.
Turning to `CCCCOc1ccc(OCCCN2CCOCC2)cc1`, the Potency result in assay [1], in assay [2], in assay [3] and in assay [4] was “inactive” throughout.
Take `Cc1ccc(/C(=C\CN2CCCC2)c2ccccn2)cc1`: the Potency result in assay [1], in assay [2], in assay [3] and in assay [4] was “inactive” throughout.
For `CCN(CCCCOC(=O)c1ccc(OC)c(OC)c1)C(C)Cc1ccc(OC)cc1` (centres undefined), the Potency result in assay [1], in assay [2], in assay [3] and in assay [4] was “inactive” throughout.
For `O=C(c1ccc(F)cc1)C1CCN(CCn2c(=S)[nH]c3ccccc3c2=O)CC1`, the Potency entry in assay [1], in assay [2], in assay [3] and in assay [4] was “inactive” throughout.
Consider `CC(=O)OCC1=C(C(=O)O)N2C(=O)[C@@H](NC(=O)CSc3ccncc3)[C@H]2SC1`, for which the Potency entry in assay [1], in assay [2], in assay [3] and in assay [4] was “inactive” in each case.
As for `CCCCCCCCCCCCCCC[C@H](O)[C@@H](N)CO`, the Potency result in assay [1], in assay [2], in assay [3] and in assay [4] was “inactive” in each case.
For the compound `CC(=O)OCC(=O)[C@@]1(O)CC[C@H]2[C@@H]3CCC4=CC(=O)C=C[C@]4(C)[C@H]3[C@@H](O)C[C@@]21C`, the Potency result in assay [1], in assay [2], in assay [3] and in assay [4] was “inactive” throughout.
